Source: PubChem BioAssay AID743365 (National Center for Advancing Translational Sciences (NCATS), 2014)

Test: qHTS profiling of inhibitors of Plasmodium falciparum (DD2) proliferation (acoustic dispense)
Conditions: P. falciparum Dd2 in erythrocytes, SYBR Green DNA, 72 h; at 49.8 µM (top of the series) unless noted
From the text: Plasmodium falciparum is a virulent malarial parasite that kills 1-2 million people worldwide each year. Transmitted by mosquitoes, the sporozoite form of the parasite enters the blood stream to infect hepatocytes, where they become merozoites that infect red blood cells (erythrocytes). Within erythrocytes, merozoites begin a […] cycle of growth and division, after which the parasite is released to infect new red blood cells. Gametocytes, which form within erythrocytes as well, circulate in the bloodstream and are ingested by the mosquito, thereby completing the life cycle. To profile malarial isolates for differential chemical responses and to identify inhibitors of malarial growth, an assay that measures P. falciparum growth and replication within erythrocytes was employed. This assay uses a DNA binding fluorescent dye (SYBR Green) to detect parasite DNA following cell lysis. Because mature erythrocytes lack DNA, only Plasmodium-derived DNA is detected.
The SYBR Green viability assay was adapted from a method described previously (Plouffe et al., 2008). For screening 3 ul culture medium was dispensed into 1536 well black clear bottom plates (Aurora Biotechnologies) using a Multidrop Combi (Thermo Fisher Scientific Inc.), 23 nL of compounds in DMSO were added by an acoustic dispenser (EDC Biosystems), and 5 ul of erythrocytes infected with P. falciparum (0.3% parasitemia, 2.5% hematocrit final concentration) were added. The plates were incubated at 37 C in a humidified incubator in 5% CO2 for 72 h, and 2 ul lysis buffer (20 mM Tris HCl, 10 mM EDTA, 0.16% saponin, 1.6% triton X, 10X SYBR Green I supplied as 10,000X […] by Invitrogen) was added to each well. The plates were mixed for 25 sec with gentle shaking and incubated overnight at room temperature in the dark. The following morning, fluorescence intensity at 485(14) nm excitation and 535(25) nm emission wavelengths was measured on an EnVision (Perkin Elmer) plate reader. Plate reads were normalized relative to the control inhibitor (0.29 uM artemisinin) and vehicle (DMSO) wells present on each plate and then corrected by an algorithm using vehicle-only control plates at the beginning and end of the compound plate stack.

Structure (SMILES) | parasite growth, lower = inhibition
COC(=O)[C@@]1(OC)C[C@@H]2O[C@@]1(C)n1c3ccccc3c3c4c(c5c6ccccc6n2c5c31)C(=O)N(C)C4 | 13.1% [at 16.5 µM]
OB1OCc2cc(F)ccc21 | 88.5%
CC1=C(O)C(=O)C=C2C1=CC=C1[C@@]2(C)CC[C@@]2(C)[C@@H]3C[C@](C)(C(=O)O)CC[C@]3(C)CC[C@]12C | 3.33%
CC(=O)N(O)CCCP(=O)(O)O | 4.17%
COC1=CC(C)=C[C@@H](C)[C@@H](O)[C@@H](C)CC(C)=CC=C[C@H](OC)[C@H]([C@@H](C)[C@@H](O)[C@H](C)[C@@]2(O)C[C@@H](O)[C@H](C)[C@@H](C(C)C)O2)OC1=O | 0.538%
CC(=O)Nc1nnc(S(N)(=O)=O)s1 | 91%
C[C@@H]1C[C@@H]([C@H](O)CC2CC(=O)NC(=O)C2)C(=O)[C@@H](C)C1 | 0.0707%
CC(C)(N)CNC(=O)CC1CCC2(CC1)OOC1(O2)C2CC3CC(C2)CC1C3 (configuration not stated) | -0.141%
O=c1[nH]c2ccc(Cl)cc2c(N[C@@H]2CN3CCC2CC3)c1-c1nc2ccccc2[nH]1 | 0.0567%
CC=C1C2C=C(C)CC1(N)c1ccc(=O)[nH]c1C2 (configuration not stated) | 97.1%
C[C@]12O[C@H](C[C@@]1(O)C(=O)O)n1c3ccccc3c3c4c(c5c6ccccc6n2c5c31)CNC4=O | 5.95% [at 4.15 µM]
CC=C(C)C(=O)N[C@@H](c1ccccc1)[C@@H](O)C(=O)O[C@H]1C[C@@]2(O)[C@@H](OC(=O)c3ccccc3)[C@@H]3[C@]4(OC(C)=O)CO[C@@H]4C[C@H](O)[C@@]3(C)C(=O)[C@H](OC(C)=O)C(=C1C)C2(C)C | 4.37%
CC(=Cc1csc(C)n1)[C@@H]1C[C@H]2O[C@@H]2CCC[C@H](C)[C@@H](O)[C@@H](C)C(=O)C(C)(C)[C@@H](O)CC(=O)O1 | 3%
O=C(C[C@@H]1NCCC[C@@H]1O)Cn1cnc2ccccc2c1=O | -0.505%
C[C@H]1CCCC=CC2C[C@H](O)C[C@@H]2[C@H](O)C=CC(=O)O1 (some centres not stated) | -0.172%
CO[C@H]1CCC(O[C@H]2C[C@H]([C@]3(C)CC[C@]4(C[C@H](O)[C@@H](C)[C@@H]([C@@H](C)C=C(C)C(=O)[C@H](C)C[C@H](C)C(=O)O)O4)O3)O[C@]3(O[C@@H]([C@H]4O[C@@](O)(CO)[C@H](C)C[C@H]4C)C[C@H]3C)[C@H]2C)O[C@H]1C (some centres not stated) | 104%
CN1C(=O)C[C@H](C(=O)N[C@@H](Cc2cnc[nH]2)C(=O)N2CCC[C@@H]2C(N)=O)NC1=O | 82%
